This is part of a sample that, as a whole, favours compounds with a hit. Of some 79,000 tested, about 15% had one in any assay. Rule as the data show it: active = growth inhibition above about 70%; inactive = the rest.
How the values were obtained:
[1] = NCI Yeast Anticancer Drug Screen. Data for the rad50 strain (AID 155);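 also: 0% = growth of vehicle-only cultures of the same strain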; conditions: S. cerevisiae rad50 strain growth inhibition; at 50.0 µM; active compounds read high
In short: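 Compounds were tested on a yeast strain with an engineered DNA damage repair alteration; the reported value is growth inhibition normalised to vehicle treatment.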

[2] = NCI Yeast Anticancer Drug Screen. Data for the mec2-1 strain (AID 157); conditions: S. cerevisiae mec2-1 strain, at 50.0 µM, active compounds read high
In short: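 Yeast mec2-1 mutant treated with compound. Readout: growth inhibition vs vehicle controls.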

[3] = NCI Yeast Anticancer Drug Screen. Data for the sgs1 mgt1 strain (AID 161);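 also: 0% = growth of cultures given vehicle only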; conditions: S. cerevisiae sgs1 mgt1 strain, at 50.0 µM, active compounds read high
In short: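 Inhibition of yeast growth, normalised to vehicle-treated controls, is reported for a strain bearing genetic alterations in DNA damage repair.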

[4] = NCI Yeast Anticancer Drug Screen. Data for the cln2 rad14 strain (AID 165);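 also: 0% = growth equal to vehicle treated cultures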; conditions: S. cerevisiae cln2 rad14 strain, at 50.0 µM, active compounds read high
In short: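 cln2 rad14 yeast strain; compound exposure; growth inhibition read vs vehicle controls.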

[5] = NCI Yeast Anticancer Drug Screen. Data for the bub3 strain (AID 167); conditions: S. cerevisiae bub3 mutant strain, at 50.0 µM, active compounds read high
In short: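 Growth of a checkpoint-deficient yeast mutant is measured after compound exposure. Values represent inhibition relative to vehicle.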

[6] = NCI Yeast Anticancer Drug Screen. Data for the mlh1 rad18 strain (AID 175); conditions: S. cerevisiae mlh1 rad18 strain growth inhibition; at 50.0 µM; active compounds read high
In short: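 Yeast w/ defined DNA-repair lesions; compound exposure; growth vs vehicle controls → % inhibition.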

Measured: growth inhibition

Cc1ccc(CCCC(=O)O)c(C)c1
inactive: [1] 6.5% | [2] -0.25% | [3] 22.1% | [4] 1.45% | [5] 28.9% | [6] 45.6%

CCOC(=O)C1=C(Nc2ccc(Br)cc2)C(=O)N(CC)C1
inactive: [1] 12.7% | [2] 1.2% | [3] 33% | [4] 14.9% | [5] 42.7% | [6] 19.1%

C[N+](C)(C)C(=O)c1ccccc1
inactive: [1] 21.6% | [2] 21.4% | [3] 22.1% | [4] 11.1% | [5] -1.15% | [6] 46.6%

O=C(CCl)Nc1ccc2c(c1)C(=O)c1ccc(NC(=O)CCl)cc1C2=O
inactive: [1] 6.3% | [2] -4.85% | [3] 4.15% | [4] 1.7% | [5] -21.2% | [6] 21.9%

C#CCSc1nnnn1-c1ccc(Br)c(C)c1
inactive: [1] 14.8% | [2] 1.3% | [3] 34.5% | [4] 22.3% | [5] 32.6% | [6] 7.1%

O=C1Cc2cc(O)ccc2O1
inactive: [1] -13.4% | [2] -28.2% | [3] -48.6% | [4] -0.85% | [5] -32% | [6] -8.75%

CC(=O)OCC1OC(OC2=C(CC=C(C)C)C(=O)c3ccccc3C2=O)C(OC(C)=O)C(OC(C)=O)C1OC(C)=O (centres undefined)
inactive: [1] -7.2% | [2] 3.85% | [3] -17.4% | [4] -15% | [5] -12.7% | [6] -6.6%

CCOC(=O)c1coc(C(=O)OCC)c1C(=O)OCC
inactive: [1] -4.95% | [2] -18.1% | [3] 5.25% | [4] -3.05% | [5] 4.6% | [6] 5.3%

N#Cc1ccc(NC(=O)Nc2cccc(C#N)c2)cc1
inactive: [1] -3.5% | [2] -12.3% | [3] -9.75% | [4] -15.1% | [5] -0.3% | [6] -15.6%

CCCC(=O)c1cc(C)ccc1OC
inactive: [1] -2.15% | [2] 0.15% | [3] -9.85% | [4] -22.6% | [5] 6.6% | [6] -3.2%

CC1CC(O)CC(C)(C)C1 (centres undefined)
inactive: [1] 5.55% | [2] -10.1% | [3] 1.35% | [4] -25.4% | [5] 2.2% | [6] -4.25%

O=c1cc(-c2ccccc2)oc2c1ccc1ccccc12
inactive: [1] 11% | [2] 34.1% | [3] 21.9% | [4] -90.3% | [5] 52.5% | [6] 38.5%

O=S(=O)(O)C(Nc1ccccc1)c1ccccc1 (centres undefined)
inactive: [1] -4.35% | [2] -27.7% | [3] 9.5% | [4] -0.25% | [5] 16% | [6] -11.6%

Nc1ccc(N=Nc2ccc(O)cc2)c(N)n1
inactive: [1] -15.7% | [2] -20.1% | [3] -16.7% | [4] 2.85% | [5] 22.7% | [6] -4.7%

COc1ccc(C2OC(N)=C(O)C2=O)cc1OC (centres undefined)
inactive: [1] -4.25% | [2] -23.1% | [3] -14.4% | [4] 11.2% | [5] -30.1% | [6] -31.9%

O=C1OC(=O)C2C1C1(Cl)C(Cl)=C(Cl)C2(Cl)C2C(=O)OC(=O)C21 (centres undefined)
inactive: [1] 2.45% | [2] 12.4% | [3] 17.9% | [4] -9.45% | [5] 25.3% | [6] -1.75%

S=C1CCCCCN1
inactive: [1] 47.6% | [2] 17.8% | [3] 42.6% | [4] 9.95% | [5] 30.4% | [6] 30.8%

Cc1ccccc1N=C(c1ccccc1)C1C(=O)c2ccccc2C1=O
inactive: [1] -20.6% | [2] 19.4% | [3] 42.2% | [4] 29% | [5] 49.2% | [6] 12.6%

CC(=O)CC(=O)N(C)C
inactive: [1] 0.3% | [2] -0.6% | [3] 6.9% | [4] -13.9% | [5] -2.5% | [6] 24.2%

Brc1cnc2ccccc2c1
inactive: [1] 12.8% | [2] 9.05% | [3] 26.7% | [4] -7.65% | [5] -2.55% | [6] 22.2%

CNC(=O)c1ccccc1CC1(O)c2ccccc2Oc2ccccc21
inactive: [1] 0.4% | [2] -13.5% | [3] 9.05% | [4] 0.7% | [5] -9.25% | [6] -8.55%

O=S(=O)(O)c1ccc(O)c2ccccc12
inactive: [1] -12.6% | [2] 19.4% | [3] 0% | [4] -30.1% | [5] 11.7% | [6] 56.2%

CC(=O)Cc1ccc(-c2ccccc2)cc1
inactive: [1] 18.4% | [2] 14.8% | [3] 8.3% | [4] -25.4% | [5] 10.3% | [6] 24.6%

CCNCCCCNCCCCNCCCCNCCCCNCC
inactive: [1] -16.6% | [2] 4.25% | [3] -6.1% | [4] 11.2% | [5] 3.95% | [6] 6.7%

Cc1ccc(N)cc1[N+](=O)[O-]
inactive: [1] 11.8% | [2] 2% | [3] 6.2% | [4] 18.2% | [5] 15.4% | [6] 15.8%

Cn1cnc2nc(Cl)nc(Cl)c21
inactive: [1] 13.1% | [2] 23% | [3] 10.7% | [4] -0.05% | [5] 27.1% | [6] 11.2%

O=C(CS)Nc1ccc2ccccc2c1
inactive: [1] 3.5% | [2] -0.85% | [3] 22% | [4] -36.9% | [5] -7.85% | [6] -1.15%

COc1cccc(O)c1O
inactive: [1] 3.45% | [2] 9.4% | [3] 1.2% | [4] 16.9% | [5] 9.95% | [6] 19.4%

O=[N+]([O-])c1ccccc1N=Nc1ccc(O)cc1O
inactive: [1] 35.4% | [2] 21.1% | [3] 31.9% | [4] -23.4% | [5] 10.7% | [6] 39.2%

Cc1ccccc1C1N=C2Oc3ccccc3C=C2C(=O)N1 (centres undefined)
inactive: [1] 10.7% | [2] -11.8% | [3] 0.6% | [4] -9.55% | [5] -17.4% | [6] -32.5%

CC1=CC(=O)c2ccccc2C1=O
inactive: [1] 14.4% | [2] 15.3% | [3] 0.1% | [4] 13.2% | [5] 25.6% | [6] 18.2%

CC(=O)OC(C(=O)O)c1ccccc1 (centres undefined)
inactive: [1] 15.9% | [2] -12.1% | [3] 0.25% | [4] 13.8% | [5] -8% | [6] 23.5%

CCS(=O)(=O)c1cc(=O)[nH]c(=O)[nH]1
inactive: [1] 22.1% | [2] 24.9% | [3] -30.9% | [4] 32.5% | [5] -1.45% | [6] -1.6%

c1ccc(Sc2ccccc2)cc1
inactive: [1] -4.6% | [2] 10.5% | [3] -8.5% | [4] -63.6% | [5] -7.95% | [6] 0.85%

Reference: PubChem BioAssay (NCI)
